Only some compounds are listed: those with a hit (about 4% of all), similar ones and a draw of the others.
KKLEB cytotox = counter-screen for CF NF-kB inhibitors: cytotoxicity | KKLEB CF airway cells viability, ATPlite luminescence, overnight; hits give low values; cells stimulated with P. aeruginosa culture filtrate | activity change (cytotoxicity), % at 5 µM | actives 0.36% (n = 360,000) | AID 602141;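 active means corrected activity change at or below -50% at 5 µM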
TROY NFkB inh = TROY signaling inhibition; actives 0.98% (n = 360,000); Q293 LMP1-TROYcd NF-kB luciferase reporter, 4 h; inhibition, % at 10 µM;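 active means compounds whose plate-normalised and pattern-corrected inhibition of the luciferase reporter signal at the single screening dose is 50% or more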
TWEAK-Fn14 inh = inhibitors of TWEAK-Fn14 interaction signaling | TWEAK-stimulated Fn14 reporter cells, luciferase luminescence, 8 h | actives 2% (n = 360,000) | AID 1159606 | inhibition, % at 10 µM; in the data active means inhibition above about 50%
CF NFkB inh = blocks PAF-induced NF-kB reporter in cystic fibrosis cells | actives 0.86% (n = 360,000) | KKLEB NF-kB-GFP reporter, GFP fluorescence overnight | inhibition, % at 5 µM;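 active means at least 50% inhibition at 5 µM, scaled per plate between neutral and stimulator controls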;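 further: PAF is a Pseudomonas aeruginosa culture filtrate used as stimulus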
HIF-2a block = HIF-2a inhibition; 786-0 RCC cells HIF-2a reporter, luciferase luminescence, overnight; inhibition, % at 18.8 µM; actives 0.72% (n = 360,000);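 active means inhibition of the luminescence signal of 40% or more relative to plate controls, in a single-dose primary screen at 18.75 µM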
Peg3 promoter = Peg3 promoter activity inhibition; inhibition, % at 20 µM; AID 588405; actives 1.7% (n = 360,000); HeLa PEG-Prom luciferase reporter, luminescence, overnight;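 active means inhibition of at least 50% at 20 µM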
Hits are given with their value; 0 = inactive; - = not tested or not shown.

SMILES	KKLEB cytotox	TROY NFkB inh	TWEAK-Fn14 inh	CF NFkB inh	HIF-2a block	Peg3 promoter
COc1ccc(COC(=O)C2=C(C)NC(=O)NC2c2ccccc2OC(C)C)cc1 (configuration not stated)	0	0	0	0	0	0
O=S(=O)(NN=Cc1ccc(O)cc1O)c1cc(Cl)c(Cl)cc1Cl	0	0	0	0	0	0
COc1ccc(CNC(=O)Cn2nc(C(F)(F)F)cc2C)cc1	0	0	0	0	0	0
CSC1=NC(=O)/C(=C\c2cccc3ccccc23)S1	0	0	0	0	0	56
CCOC(=O)/C(=C\c1ccc(OC(F)F)cc1)C1=Nn2c(nnc2-c2ccc(Cl)cc2)SC1	-89.6	89.5	104.7	88.0	96.7	102.6
CCCCCCC[C@@H](C/C=C/CCC(=O)N(C)C/C(=C/Cl)C/C(=C\C(=O)N1CC(OC)=CC1=O)OC)OC	-61	0	0	54	0	0
c1ccc(-c2cn3ccccc3n2)cc1	0	0	0	0	0	0
CN1OC[C@@H]2CN(C(=O)C(C)(C)C)[C@H](c3cccc(N4CCOCC4)c3)C[C@@H]21	0	0	0	0	0	0
CCc1ccc2[nH]c(=O)c(C(c3nnnn3CCOC)N3CCN(c4ccccc4F)CC3)cc2c1 (configuration not stated)	0	53.1	0	0	0	0
Cc1ccc(NC(=O)c2cc(-n3cnnc3)ccc2Cl)cc1	0	0	0	0	0	0
O=C1ON=C(c2ccccc2)/C1=C/c1ccc(O)c(O)c1	0	0	0	0	41	0
O=C1C=C(N2CCOCC2)c2ccccc2C1=O	-76	0	0	85	0	101
Cn1nc(C(F)(F)F)c2cc(C(=O)Nc3ccc(F)c(Cl)c3)sc21	0	61	0	0	0	0
CCN(C(=O)COC(=O)C1CCC(C(C)(C)C)CC1)c1c(N)n(Cc2ccccc2)c(=O)[nH]c1=O (configuration not stated)	0	0	0	0	0	0
COc1ccc(N(C(=O)Cn2nnc(-c3ccc(F)cc3)n2)C(C)C(=O)NC2CCCC2)cc1 (configuration not stated)	0	0	0	0	0	0
C[C@@H]1CN([C@@H](C)CO)C(=O)c2cc(Br)cnc2O[C@H]1CN(C)C(=O)c1cccc(F)c1	0	0	0	0	0	0
CCOC(=O)C1CCN(c2c(Nc3ccc4c(c3)OCCO4)c(=O)c2=O)CC1	0	63	81	0	0	0
C=CCn1c(SCC(=O)O)nc2sc(CC)cc2c1=O	0	0	0	0	0	0
O=C(CCl)N1CCN(S(=O)(=O)c2ccc3c(c2)CCC3)CC1	0	0	0	0	0	50
Cc1sc(NC(=O)c2ccco2)c(C(c2ccncc2)N2CCOCC2)c1C (configuration not stated)	0	0	0	0	0	0
CCOCCCNC(=S)Nc1ccc(Br)cc1Cl	0	0	0	0	0	0
COc1ccc(NCc2nnc(SCC(=O)Nc3nc(-c4ccccc4)cs3)n2-c2ccccc2)cc1	0	0	0	0	0	83
FC(F)(F)C1=Nc2cccc3cccc(c23)N1	0	0	0	0	0	111
Cc1ccc(C2=NN(C(=O)CN3CCN(C4CCS(=O)(=O)C4)CC3)C(c3ccco3)C2)cc1 (configuration not stated)	0	65.7	70.8	0	0	0
Cc1ccccc1COC(=O)CN1C(=O)NC2(CCCC2)C1=O	0	0	0	0	0	0
O=C(Nc1ccccc1N1CCN(C(=O)c2ccc(Cl)cc2)CC1)c1ccc([N+](=O)[O-])o1	0	0	0	0	0	0
Oc1ccc(-c2nc3c4c(ncn3n2)-c2ccccc2CC42CCCC2)cc1	0	0	77	0	0	111
CC1(C)CC(N2CCC(=O)NC2=S)CC(C)(C)N1	0	0	0	0	0	0
O=C(CN1CCC(n2nnc3cc(C(F)(F)F)ccc32)CC1)Nc1ccc2c(c1)OCCO2	0	63.7	74.5	0	0	0

Bioassay records as filed in PubChem.
